Measured values taken from PubChem BioAssay AID1159580 (chemical genetic matrix, 2015).
Where “and” joins values, the source holds several entries; their conditions need not be identical. Equal values may be shown once. About 2,000 (36%) of roughly 5,500 compounds were called active. Another 18% or so got no clear call; they are omitted. Rule as the data show it: active = normalized growth mostly below about 0.91 (no sharp cut-off); inconclusive = no clear call, values can overlap the other calls; inactive = mostly above about 0.92. The list shows a part of the results.

Assay: chemical genetic growth profiling, strain panel (AID 1159580);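 also: tested at 20 µM; growth read once vehicle control cultures reached saturation at 30 °C; 1 = growth at the plate median or of vehicle wells; lower values mean less growth of the strain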
Conditions: S. cerevisiae deletion strains, growth OD

Measured: normalized growth

CC[C@H](CCC(C)[C@H]1CCC2C3CCC4C[C@@H](O)CC[C@]4(C)C3CC[C@@]21C)C(C)C (stereo partly drawn)
inactive: locus YAL013W, strain DEP1, stronger effect = lower value 1.01 | locus YAL021C, strain ccr4, stronger effect = lower value 0.968 | locus YAL026C, strain drs2, stronger effect = lower value 0.955 | locus YAL030W, strain snc1, stronger effect = lower value 0.985 | locus YBL061C, strain skt5, stronger effect = lower value 0.988 | locus YBR009C, strain hhf1, stronger effect = lower value 0.983 | locus YBR021W, strain FUR4, stronger effect = lower value 0.993 | locus YBR023C, strain chs3, stronger effect = lower value 0.988 | locus YBR171W, strain sec66, stronger effect = lower value 0.976 | locus YBR229C, strain ROT2, stronger effect = lower value 0.999 | locus YBR231C, strain swc5, stronger effect = lower value 1.01 | locus YBR279W, strain paf1, stronger effect = lower value 0.983 | locus YCL011C, strain gbp2, stronger effect = lower value 0.986 | locus YCL016C, strain dcc1, stronger effect = lower value 0.992 | locus YCL029C, strain bik1, stronger effect = lower value 1.03 | locus YCL061C, strain MRC1, stronger effect = lower value 0.99 | locus YCL069W, strain vba3, stronger effect = lower value 0.971 | locus YCR088W, strain abp1, stronger effect = lower value 0.988 | locus YDL005C, strain med2, stronger effect = lower value 0.975 | locus YDL035C, strain GPR1, stronger effect = lower value 1.01 | locus YDL040C, strain nat1, stronger effect = lower value 0.991 | locus YDL074C, strain BRE1, stronger effect = lower value 1 | locus YDL101C, strain DUN1, stronger effect = lower value 1.01 | locus YDL185W, strain tfp1, stronger effect = lower value 1.02 | locus YDL192W, strain arf1, stronger effect = lower value 1.02 | locus YDR001C, strain nth1, stronger effect = lower value 0.984 | locus YDR069C, strain doa4, stronger effect = lower value 0.977 | locus YDR101C, strain arx1, stronger effect = lower value 1.01 | locus YDR137W, strain rgp1, stronger effect = lower value 0.973 | locus YDR159W, strain sac3, stronger effect = lower value 0.975 | locus YDR162C, strain NBP2, stronger effect = lower value 1.02 | locus YDR195W, strain ref2 0.946 | locus YDR297W, strain sur2, stronger effect = lower value 0.993 | locus YDR318W, strain mcm21, stronger effect = lower value 1.01 | locus YDR334W, strain swr1, stronger effect = lower value 0.972 | locus YDR335W, strain msn5, stronger effect = lower value 0.984 | locus YDR388W, stronger effect = lower value 1.01 | locus YDR392W, strain spt3, stronger effect = lower value 0.932 | locus YDR502C, strain sam2, stronger effect = lower value 1.01 | locus YEL003W, strain gim4, stronger effect = lower value 0.991 | locus YEL037C, strain rad23, stronger effect = lower value 0.948 | locus YEL061C, strain CIN8 (second series), stronger effect = lower value 0.975 | locus YEL061C, strain CIN8, stronger effect = lower value 1.01 | locus YER015W, strain faa2, stronger effect = lower value 0.995 | locus YER016W, strain bim1, stronger effect = lower value 0.992 | locus YER110C, stronger effect = lower value 1.01 | locus YER111C, strain swi4, stronger effect = lower value 0.992 | locus YER155C, strain BEM2 (second series), stronger effect = lower value 0.987 | locus YER155C, strain BEM2, stronger effect = lower value 1.01 | locus YER167W, strain BCK2, stronger effect = lower value 1 | locus YFR010W, strain ubp6, stronger effect = lower value 0.964 | locus YGL078C, strain dbp3, stronger effect = lower value 1.02 | locus YGL086W, strain mad1, stronger effect = lower value 0.997 | locus YGL167C, strain pmr1, stronger effect = lower value 0.999 | locus YGL173C, strain kem1, stronger effect = lower value 0.999 | locus YGL227W, strain vid30, stronger effect = lower value 0.992 | locus YGL240W, strain doc1, stronger effect = lower value 0.988 | locus YGL248W, strain PDE1, stronger effect = lower value 1.01 | locus YGL253W, strain hxk2, stronger effect = lower value 0.997 | locus YGR135W, strain pre9, stronger effect = lower value 1.01 | locus YGR252W, strain gcn5, stronger effect = lower value 0.998 | locus YHR013C, strain ard1, stronger effect = lower value 0.968 | locus YHR027C, strain rpn1, stronger effect = lower value 0.982 | locus YHR030C, strain SLT2, stronger effect = lower value 1.01 and 1.06 | locus YHR079C, strain IRE1 (second series), stronger effect = lower value 1.01 | locus YHR079C, strain IRE1, stronger effect = lower value 1.03 | locus YHR094C, strain hxt1, stronger effect = lower value 1.01 | locus YHR129C, strain ARP1, stronger effect = lower value 1.01 | locus YHR142W, strain chs7, stronger effect = lower value 1.01 | locus YHR200W, strain rpn10, stronger effect = lower value 1.01 | locus YIL066C, strain RNR3, stronger effect = lower value 1.01 | locus YIL073C, strain SPO22, stronger effect = lower value 1.03 | locus YIL125W, strain kgd1, stronger effect = lower value 1.01 | locus YIR030C, strain dcg1, stronger effect = lower value 1 | locus YJL092W, strain hpr5, stronger effect = lower value 0.982 | locus YJL095W, strain BCK1 (second series), stronger effect = lower value 1 | locus YJL095W, strain BCK1, stronger effect = lower value 0.997 and 0.966 | locus YJL115W, strain asf1, stronger effect = lower value 0.982 | locus YJL129C, strain trk1, stronger effect = lower value 0.985 | locus YJL134W, strain LCB3, stronger effect = lower value 1 | locus YJL154C, strain vps35, stronger effect = lower value 0.978 | locus YJL164C, strain tpk1, stronger effect = lower value 0.997 | locus YJL166W, strain qcr8, stronger effect = lower value 1.06 | locus YJL168C, strain set2, stronger effect = lower value 1 | locus YJL187C, strain SWE1 (second series), stronger effect = lower value 1 | locus YJL187C, strain SWE1, stronger effect = lower value 0.981 | locus YJR043C, strain POL32, stronger effect = lower value 1.03 | locus YJR066W, strain TOR1, stronger effect = lower value 0.991
